Experimental data taken from PubChem BioAssay (NCI).
About 83,000 compounds went through this panel and 20% of them were active in at least one assay; those are over-represented in the sample as a whole.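 Growth was measured after 48 h exposure to one concentration of compound in 96-well plates. Values under 10 count as active.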 A number with no mark means an inactive call. Calls of active or inactive are those of the source.

Tests used:
Test in all cases: NCI-60 one-dose screen, 48 h (100 = growth as untreated, 0 = no growth, -100 = all killed)
Details in all cases: 10 µM unless noted
[1] = system: HCT-15 colon
[2] = system: HT29 colon
[3] = system: SNB-75 CNS
[4] = system: SNB-19 CNS
[5] = system: PC-3 prostate
[6] = system: SK-MEL-5 melanoma
[7] = system: UACC-62 melanoma
[8] = system: LOX IMVI melanoma
[9] = system: SK-MEL-28 melanoma
[10] = system: U251 CNS

SMILES	growth [1]	growth [2]	growth [3]	growth [4]	growth [5]	growth [6]	growth [7]	growth [8]	growth [9]	growth [10]
c1ccc2nc(Cn3c[n+](Cc4ccc5ccccc5n4)c4ccccc43)ccc2c1	98.7%	15.5%	41.4%	30.5%	14.6%	-83.9% (active)	-16.4% (active)	25.8%	39.4%	–
Cc1ccccc1NC(=O)N/C(N)=N/c1nc2ccccc2s1	20.2%	5% (active)	–	31.8%	36.3%	-53.3% (active)	38.8%	21.7%	54.6%	20.3%
CCCCCCCCCCCCCCCCCC1=NC(C)(CO)CO1 (configuration not stated)	92.4%	92.8%	120%	101%	73.4%	97.1%	86.7%	98%	109%	–
N#Cc1ncc(-c2ccc(C(F)(F)F)cc2)c(NC2CCCCCC2)n1	57.1%	19.1%	49.7%	35.2%	4.57% (active)	-6.45% (active)	13.2%	32.5%	36.5%	–
CC(=O)O[C@H]1CC[C@@]2(C)C(=CC[C@@H]3[C@@H]2CC[C@]2(C)C(c4cccnc4)=CC[C@@H]32)C1	51.4%	22.1%	51%	72.3%	–	20.9%	44.1%	63.4%	44.4%	–
Cc1cc(C)c(C(=O)c2cccs2)c(C)c1	102%	98.4%	86.2%	99.6%	89.5%	–	97%	102%	114%	–
Cc1n(Cc2ccc3ccccc3c2)c2ccccc2[n+]1Cc1ccc2ccccc2c1	15.7%	-53.3% (active)	–	-91.7% (active)	-68.1% (active)	-97.6% (active)	-57.9% (active)	-89% (active)	–	-87.6% (active)
CCCCNCCCN(CCCC)CCCNCCCC	93.2%	105%	110%	98.2%	90.4%	97.3%	96.5%	104%	99.6%	–
CCC(C)C1NC(=O)C(CCNCS(=O)(=O)O)NC(=O)C(NC(=O)C(CCNCS(=O)(=O)O)NC(=O)C(NC(=O)C(CCNCS(=O)(=O)O)NC(=O)CCCCC(C)C)C(C)O)CCNC(=O)C(C(C)O)NC(=O)C(CCNCS(=O)(=O)O)NC(=O)C(CCNCS(=O)(=O)O)NC(=O)C(C(C)CC)NC1=O (configuration not stated)	99.6%	17.3%	48.5%	54.9%	61.6%	4.4% (active)	47.5%	48.8%	49.8%	–
O=C1OC2(c3ccccc31)c1ccccc1-c1ccccc12	71.4%	74.6%	61.2%	83%	74.4%	78.9%	57.4%	77.6%	74.5%	–
CC(=O)OC1Oc2cc(C)c(C)cc2-c2oc(=O)c(-c3ccccc3)cc21 (configuration not stated)	6.95% (active)	-23.7% (active)	–	26.9%	-11.4% (active)	16.7%	14.2%	41.9%	–	13.2%
CC(NNC(=S)N1CCCCCC1)c1ccc2ccccc2n1 (configuration not stated)	30.8%	35.9%	71.4%	44.1%	34.6%	30.9%	11.3%	29.6%	54.7%	–
COc1cnc2c(c1)C(=O)c1c-2n(CCCN2CCOCC2)c(=O)c2cc(F)ccc12	8.29% (active)	-27.5% (active)	-19.1% (active)	14.5%	12.1%	-95.1% (active)	-52% (active)	-50.3% (active)	18.6%	–
CC(=O)N1N=C(c2ccc(Nc3ccnc4cc(Cl)ccc34)cc2)CC1c1ccc(Cl)cc1 (configuration not stated)	30.1%	25.9%	59.6%	65.6%	37.8%	–	44.2%	33.6%	45.9%	–
N#CSCC1CC(O)(c2ccccc2)C(c2ccccc2)C(c2ccc(Cl)cc2)O1 (configuration not stated)	-64.6% (active)	1.18% (active)	37.5%	36.6%	-6.02% (active)	-87.4% (active)	-90.5% (active)	-97.4% (active)	-84% (active)	–
CCOC(=O)/C(=C/CC/C(C)=C/CC/C(C)=C/CCc1ccoc1)CC(=O)N1CCCCC1	69.2%	55.5%	82.6%	36%	28.7%	9% (active)	23.8%	–	36.8%	–
OCCN1CCN(CCCN2c3ccccc3Sc3ccc(C(F)(F)F)cc32)CC1	18.3%	-43% (active)	46.3%	62.7%	20.4%	-93.3% (active)	-55.5% (active)	-41.6% (active)	-86.6% (active)	–
O=C1/C(=C/c2ccccc2Cl)CCc2ccccc21	104%	97.2%	105%	89.7%	95.6%	102%	94.2%	91.7%	101%	–
O=C1NC(=O)/C(=C/c2ccc(Cl)cc2Cl)N1	103%	121%	83.7%	107%	96.5%	108%	102%	97.3%	109%	–
COc1cc(OC)c2c(c1Cl)O[C@]1(C2=O)C(OCc2ccccc2)=CC(=O)C[C@H]1C	15.7%	7.63% (active)	24.2%	36.2%	6.5% (active)	-75% (active)	6.94% (active)	17.9%	16.4%	–
C[C@@H]1C[C@@H]([C@@H](CC2CC(=O)NC(=O)C2)OC(=O)CC(=O)c2ccccc2)C(=O)[C@@H](C)C1	8.97% (active)	10.4%	17.8%	18.9%	12.3%	7.03% (active)	11.2%	11.3%	13.5%	–
CCOC(=O)N1CCC(N=C2CSc3nnc(-c4cc(C(F)(F)F)cc(C(F)(F)F)c4)n3N2)CC1	25.2%	-3.65% (active)	–	58.2%	2.55% (active)	-67.5% (active)	32.6%	16.5%	44.5%	22.6%
COC(=O)Nc1ccc2ccc3c(NC(=O)OC)ccc4ccc1c2c43 (tested in a mixture with another compound)	35.6%	30.6%	50.7%	60.8%	48.4%	–	41.5%	32.9%	73.3%	–
O=C(N/N=C/c1cccc(O)c1O)c1ccccc1	22.7%	26.4%	41%	35.7%	28.9%	0.968% (active)	-9.23% (active)	7.69% (active)	30.5%	–
Cc1ccc(C2=Nc3c(ccc4c(C)c(C)c(=O)oc34)OC2)cc1	94.4%	102%	95.7%	101%	88.9%	101%	107%	94.5%	110%	–
CCOC(=O)Nc1cc(-c2ccc(C)c(NS(C)(=O)=O)c2)nn2c(C)nnc12	9.95% (active)	9.76% (active)	1.74% (active)	39.1%	23.8%	-57.2% (active)	12.9%	-22.7% (active)	14.3%	–
c1ccc(N2c3nc4ccccc4cc3Sc3cc4ccccc4nc32)nc1	95.6%	104%	109%	97.8%	72.5%	91.3%	78.4%	84.1%	115%	–
Cc1ncc(C(=O)Nc2ccc(CN3CCN(C)CC3)c(C(F)(F)F)c2)cc1C#Cc1cncc2ncccc12	48.4%	32.4%	74.4%	107%	90.6%	37.5%	40.7%	10.8%	16.3%	–
NS(=O)(=O)N(c1cc(C(F)(F)F)cc(C(F)(F)F)c1)C1CCN(Cc2ccc(C(F)(F)F)cc2)CC1	45.7%	5.92% (active)	-4.94% (active)	–	26%	38.2%	24.3%	23.5%	55.4%	33%
Cc1cc(C)c2c(N)c3cccc(C)c3nc2n1	10.4%	0.696% (active)	10.4%	18.6%	-4.42% (active)	–	-45.8% (active)	1.49% (active)	-9.8% (active)	–
